Data published in PubChem BioAssay AID1159580 (chemical genetic matrix, 2015).
Several values for one entry are separate records, joined by “and”; a condition that tells them apart may be missing. Equal entries are not always repeated. About 2,000 (36%) of roughly 5,500 compounds were called active. Not shown: some 18% with an inconclusive outcome. No stated cut-off is given here; in the data, active means normalized growth mostly below about 0.91 (no sharp cut-off); inconclusive means no clear call, values can overlap the other calls; inactive means mostly above about 0.92. Some of the results follow.

Test: chemical genetic growth profiling, strain panel (AID 1159580);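 further: tested at 20 µM; growth read once vehicle control cultures reached saturation at 30 °C; 1 = growth at the plate median or of vehicle wells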
Conditions: S. cerevisiae deletion strains, growth OD

Measured: normalized growth

CC(NC(C)(C)C)C(=O)c1cccc(Cl)c1 (stereo not given)
inactive: locus YAL013W, strain DEP1, stronger effect = lower value 1.01 | locus YAL021C, strain ccr4, stronger effect = lower value 1.02 | locus YAL026C, strain drs2, stronger effect = lower value 1 | locus YAL030W, strain snc1, stronger effect = lower value 0.998 | locus YAL040C, strain CLN3, stronger effect = lower value 0.958 | locus YBL061C, strain skt5, stronger effect = lower value 0.993 | locus YBR009C, strain hhf1, stronger effect = lower value 1 | locus YBR021W, strain FUR4, stronger effect = lower value 0.995 | locus YBR023C, strain chs3, stronger effect = lower value 0.996 | locus YBR171W, strain sec66, stronger effect = lower value 0.996 | locus YBR229C, strain ROT2, stronger effect = lower value 1 | locus YBR231C, strain swc5, stronger effect = lower value 1 | locus YBR279W, strain paf1, stronger effect = lower value 0.998 | locus YCL011C, strain gbp2, stronger effect = lower value 1 | locus YCL016C, strain dcc1, stronger effect = lower value 0.995 | locus YCL029C, strain bik1, stronger effect = lower value 1.05 | locus YCL061C, strain MRC1, stronger effect = lower value 0.994 | locus YCL069W, strain vba3, stronger effect = lower value 0.994 | locus YCR088W, strain abp1, stronger effect = lower value 1 | locus YDL005C, strain med2, stronger effect = lower value 0.993 | locus YDL035C, strain GPR1, stronger effect = lower value 1.01 | locus YDL040C, strain nat1, stronger effect = lower value 0.994 | locus YDL074C, strain BRE1, stronger effect = lower value 0.988 | locus YDL101C, strain DUN1, stronger effect = lower value 1.02 | locus YDL134C, strain PPH21, stronger effect = lower value 1 | locus YDL185W, strain tfp1, stronger effect = lower value 1.02 | locus YDL192W, strain arf1, stronger effect = lower value 1.03 | locus YDR001C, strain nth1, stronger effect = lower value 1.01 | locus YDR069C, strain doa4, stronger effect = lower value 1 | locus YDR101C, strain arx1, stronger effect = lower value 1.03 | locus YDR137W, strain rgp1, stronger effect = lower value 1 | locus YDR150W, strain NUM1, stronger effect = lower value 1.01 and 0.976 | locus YDR159W, strain sac3, stronger effect = lower value 0.997 | locus YDR162C, strain NBP2, stronger effect = lower value 1.01 | locus YDR195W, strain ref2 0.989 | locus YDR297W, strain sur2, stronger effect = lower value 1 | locus YDR318W, strain mcm21, stronger effect = lower value 1.02 | locus YDR334W, strain swr1, stronger effect = lower value 0.986 | locus YDR335W, strain msn5, stronger effect = lower value 1 | locus YDR363W, strain ESC2, stronger effect = lower value 1.02 | locus YDR388W, stronger effect = lower value 1.02 | locus YDR392W, strain spt3, stronger effect = lower value 0.978 | locus YDR502C, strain sam2, stronger effect = lower value 1.04 | locus YEL003W, strain gim4, stronger effect = lower value 1 | locus YEL037C, strain rad23, stronger effect = lower value 1 | locus YEL061C, strain CIN8 (second series), stronger effect = lower value 1 | locus YEL061C, strain CIN8, stronger effect = lower value 1.01 | locus YER002W, strain NOP16, stronger effect = lower value 0.979 | locus YER015W, strain faa2, stronger effect = lower value 1 | locus YER016W, strain bim1, stronger effect = lower value 1 | locus YER110C, stronger effect = lower value 1.05 | locus YER111C, strain swi4, stronger effect = lower value 0.987 | locus YER155C, strain BEM2 (second series), stronger effect = lower value 1.01 | locus YER155C, strain BEM2, stronger effect = lower value 1 | locus YER167W, strain BCK2, stronger effect = lower value 1.01 | locus YFR010W, strain ubp6, stronger effect = lower value 1 | locus YGL078C, strain dbp3, stronger effect = lower value 1 | locus YGL086W, strain mad1, stronger effect = lower value 1 | locus YGL167C, strain pmr1, stronger effect = lower value 0.991 | locus YGL173C, strain kem1, stronger effect = lower value 0.977 | locus YGL227W, strain vid30, stronger effect = lower value 0.992 | locus YGL240W, strain doc1, stronger effect = lower value 1.02 | locus YGL248W, strain PDE1, stronger effect = lower value 1.01 | locus YGL253W, strain hxk2, stronger effect = lower value 0.992 | locus YGR078C, strain PAC10, stronger effect = lower value 1.01 | locus YGR135W, strain pre9, stronger effect = lower value 1.02 | locus YGR229C, strain SMI1, stronger effect = lower value 0.999 | locus YGR252W, strain gcn5, stronger effect = lower value 0.989 | locus YHR013C, strain ard1, stronger effect = lower value 0.976 | locus YHR027C, strain rpn1, stronger effect = lower value 0.996 | locus YHR030C, strain SLT2, stronger effect = lower value 1.01 and 1 | locus YHR079C, strain IRE1 (second series), stronger effect = lower value 1.02 | locus YHR079C, strain IRE1, stronger effect = lower value 0.999 | locus YHR094C, strain hxt1, stronger effect = lower value 1.02 | locus YHR129C, strain ARP1, stronger effect = lower value 1.02 | locus YHR142W, strain chs7, stronger effect = lower value 1 | locus YHR200W, strain rpn10, stronger effect = lower value 1.02 | locus YIL066C, strain RNR3, stronger effect = lower value 1.01 | locus YIL073C, strain SPO22, stronger effect = lower value 1.07 | locus YIL125W, strain kgd1, stronger effect = lower value 1.02 | locus YIR030C, strain dcg1, stronger effect = lower value 1.04 | locus YJL092W, strain hpr5, stronger effect = lower value 0.995 | locus YJL095W, strain BCK1 (second series), stronger effect = lower value 0.997 | locus YJL095W, strain BCK1, stronger effect = lower value 1.01 and 0.995 | locus YJL115W, strain asf1, stronger effect = lower value 0.996 | locus YJL129C, strain trk1, stronger effect = lower value 1.01 | locus YJL134W, strain LCB3, stronger effect = lower value 1.01 | locus YJL154C, strain vps35, stronger effect = lower value 1.01 | locus YJL164C, strain tpk1, stronger effect = lower value 1 | locus YJL166W, strain qcr8, stronger effect = lower value 0.993 | locus YJL168C, strain set2, stronger effect = lower value 1.02 | locus YJL187C, strain SWE1 (second series), stronger effect = lower value 1.02 | locus YJL187C, strain SWE1, stronger effect = lower value 0.996 | locus YJR043C, strain POL32, stronger effect = lower value 1 | locus YJR066W, strain TOR1, stronger effect = lower value 0.969
